About 5,400 (1.8%) of roughly 300,000 compounds were called active. Where a call stands in place of a potency, no number is given. Another 28% or so got no clear call; they are omitted. The sample holds actives, similar compounds and a random draw of the others, so the mix is not that of the screen. Calls follow the shape of the full dose curve; tested in HEK293 cells.
experiment: qHTS for inhibitors of binding or entry into cells for Marburg Virus; details: Marburg virus pseudotyped entry inhibition, cell reporter; series mostly up to 37.8 µM
Potency is read from the fitted curve at half-maximal effect.

SMILES	Potency
CCCCn1c(N)c(N(CC(C)C)C(=O)c2ccc(Br)o2)c(=O)[nH]c1=O	inactive
Cc1ccc2nc(SCC(=O)N3CCN(c4ccccc4)CC3)nc(=O)n2c1	inactive
c1ccc2cc(OCCN3CCCC3)ccc2c1	inactive
COc1cc2c(cc1OC)/C(=C/C(=O)c1ccc(NC(C)=O)cc1)NCC2	inactive
COC(=O)c1sc2ncccc2c1OCc1ccc(Cl)cc1Cl	inactive
CCOc1cc(N2CCOCC2)c(OCC)cc1NC(=O)COc1cccc2cccnc12	4.47 µM (active)
C=CCNC(=O)C1CC2c3ccccc3C1c1ccccc12 (configuration not stated)	inactive
O=C(COC(=O)c1cccnc1Cl)Nc1ccc(S(=O)(=O)N2CCOCC2)cc1	inactive
S=c1[nH]nc(-c2cccnc2)n1/N=C/C(Cl)=C\c1ccccc1	inactive
O=C(Nc1ccccc1Cl)/C(Cl)=C(\Cl)S(=O)c1ccccc1 (configuration not stated)	3.16 µM (active)
CCNC(=O)N1c2ccccc2Sc2ccccc21	inactive
COc1ccc(S(=O)(=O)N2CCN(c3cnccn3)CC2)cc1	inactive
O=C(CCc1nnc2ccc(NCc3ccccc3Cl)nn12)NCC1CCN(C2CCCC2)C1 (configuration not stated)	inactive
O=C(COC(=O)c1cccc(Cl)c1)NC(=O)NCc1ccccc1	inactive
CC1CN(C(=O)c2cc(COc3c(F)cccc3F)on2)CCN1C (configuration not stated)	inactive
COc1ccc(C(=O)NC2CCCc3c2cnn3-c2cccc(C)c2C)c(OC)n1 (configuration not stated)	0.708 µM (active)
O=C(OCC(=O)N1CCN(C(=O)c2ccco2)CC1)c1ccc(Cl)c(Cl)c1	inactive
CCc1nnc(NC(=O)C2CCN(C(=O)c3ccccc3C)CC2)s1	inactive
O=C(NCCN1CCOC1=O)C1CCC(=O)N(CCc2ccc(Cl)cc2)C1 (configuration not stated)	inactive
CC(=O)OC[C@H]1O[C@H](CCO/N=C(\C)CCN2CCCCc3nc(C)c(C)cc32)C=C[C@@H]1OC(C)=O	inactive
COc1ccc(Cl)cc1NC(=O)COC(=O)c1ccc(Br)o1	inactive
COc1ccc(-c2csc3ncnc(N4CCN(S(=O)(=O)c5ccccc5C#N)CC4)c23)cc1	inactive
